Assay outcomes (PubChem)
Most compounds without a hit are left out; they make up all but 6.1% or so of the library.
Cdc25B block: human M-phase inducer phosphatase 2 inhibition | P30305 | recombinant Cdc25B, OMFP fluorescence Ex485/Em525 | inhibition, %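 (compounds tested at 10 µM final in the well)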 | actives 0.1% (n = 65,000) | AID 368; in the data active means inhibition above about 50%
MMP-13 inhibitor: inhibitors of human MMP13; P45452; MMP-13 fTHP FRET cleavage, Mca fluorescence; inhibition, % at 4 µM; actives 0.07% (n = 65,000); AID 570;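 active means inhibition above the mean of compound-free control plate wells plus 3 SD, cut at about 14% in these data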;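 further: 0% = DMSO wells and 100% = wells with reference MMP-13 inhibitor after basal subtraction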
M1 antag: M1 muscarinic receptor (rat) antagonism; actives 3.4% (n = 64,000); P08482; CHO-M1 cells, Fluo-4 calcium, ACh EC80 antagonist mode; active compounds read low; B-score at 10 µM;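 active means calcium fluorescence response, raw or row-and-column corrected B-score, differing from the plate sample mean either way at a set confidence level, mostly lower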
M1 ag: M1 muscarinic receptor agonism; actives 3% (n = 64,000); B-score at 10 µM; CHO-M1 cells, Fluo-4 calcium fluorescence, agonist mode; active compounds read high; AID 626;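 active means fluorescence rise, raw or as B-score row- and column-corrected plate score, outside the 99.7% band of its plate's samples, either direction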
DUSP1 inh: blocks human MKP-1 phosphatase activity | P28562 | recombinant MKP-1, OMFP hydrolysis fluorescence | inhibition, %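 (compounds tested at a single concentration somewhere between 10 and 100 µM)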 | actives 0.15% (n = 65,000);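 active means inhibition above about 50%, limit read from the data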;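 further: 0% = DMSO max control wells and 100% = wells with enzyme stopped by NaOH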
Target sequence (P28562 whole entry, looked up): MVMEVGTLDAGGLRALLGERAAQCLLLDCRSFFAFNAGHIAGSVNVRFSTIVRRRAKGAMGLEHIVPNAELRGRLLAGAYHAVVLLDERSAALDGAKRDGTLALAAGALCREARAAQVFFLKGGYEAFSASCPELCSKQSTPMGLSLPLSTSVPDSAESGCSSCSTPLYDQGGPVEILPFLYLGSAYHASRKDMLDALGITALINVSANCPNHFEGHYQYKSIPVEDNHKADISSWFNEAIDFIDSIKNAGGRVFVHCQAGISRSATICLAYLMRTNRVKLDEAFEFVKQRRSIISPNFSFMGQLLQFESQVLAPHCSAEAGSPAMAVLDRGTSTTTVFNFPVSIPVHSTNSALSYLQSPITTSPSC
Hsp90 inh: displaces geldanamycin probe from tumor Hsp90 | P07900 | NCI-N417 lysate Hsp90, Cy3B-geldanamycin FP displacement | inhibition, % at 30 µM | actives 0.35% (n = 64,000);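 active means inhibition above 50%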;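 further: 0% = tracer plus lysate wells and 100% = tracer alone without lysate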
M1 antag conf: confirmation of rat M1 muscarinic receptor antagonists; CHO-M1 cells, Fluo-4 calcium, ACh EC80 antagonism; active compounds read low; calcium response (max-min fluorescence) at 10 µM; shares compounds with M1 antag; AID 677; actives 43% (n = 1,700);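 active means calcium response below the same-plate mean of wells given acetylcholine alone at its 80%-effect dose, minus 3 SD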;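 further: raw fluorescence intensity difference in arbitrary instrument units and not normalized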
mGluR4 antag: mGluR4 (human) activity, M1 antagonist secondary assay; shares compounds with M1 antag; CHO-mGluR4 calcium flux, Fluo-4 fluorescence, glutamate EC80; active compounds read low; fluorescence response (max-min) at 10 µM; actives 0.9% (n = 1,700); AID 678;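 active means fluorescence response below the plate's average for near-maximal glutamate wells, less 3 SD of those wells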;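 further: raw unnormalized fluorescence span taken in the window right after glutamate addition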
Numbers without * were called inactive; i = inactive; . = not tested or not shown.

SMILES	Cdc25B block	MMP-13 inhibitor	M1 antag	M1 ag	DUSP1 inh	Hsp90 inh	M1 antag conf	mGluR4 antag
CCOC(=O)c1cc(C)n(S(=O)(=O)c2ccc(C)cc2)c1C	2.3	0.1	-0.0291	0.661	1.7	-0.2	.	.
CC1CCCCC12NC(=O)N(CC(=O)c1ccc[nH]1)C2=O (configuration not stated)	28.3	4.9	-0.141	0.0986	31.2	-7.2	.	.
O=C(NC1CCCCCC1)C1CCN(c2nc3ccccc3o2)CC1	-4.4	2.6	-2.76	-0.207	1.1	4.1	.	.
O=C(CSc1ccc2c(c1)OCCO2)Nc1ccc(Cl)cn1	-4.4	2.7	-3.22*	-2.55	-28.3	5.1	485	224
O=c1c2c3c(sc2nc2n1CCCCC2)CCCCC3	-14.1	-5.1	-3.07*	-1.2	5.3	-3.0	273*	220
c1ccc(CCn2nnnc2CN2CCc3ccccc32)cc1	-1.3	-2.9	0.108	1.25	7.7	-4.7	.	.
COc1ccc(N2C(N)=C(C#N)C(c3cccnc3)C3=C2CC(C)(C)CC3=O)cc1 (configuration not stated)	10.3	2.9	-0.137	0.239	6.4	-4.4	.	.
Cc1cccc(CS(=O)(=O)Cc2ccc(C(=O)NCc3cccnc3)o2)c1	5.2	-10.6	-18*	-0.00799	-1.0	-5.0	625	245
CCn1c(CNc2ccc(C)cc2C)nnc1SCC(=O)N1CCCc2ccccc21	-15.9	-3.8	.	.	23.0	-4.5	.	.
COc1cccc(CNc2ccc(N3CCCCC3)cc2)c1OC	-9.1	-3.1	-1.1	-0.0174	3.9	5.9	.	.
O=c1cc(-c2ccccc2)c2ccc(O)c(CN3CCCCC3)c2o1	-11.8	-4.9	-0.696	-1.27	-1.5	-4.0	.	.
CC1CCc2nc(NC(=O)CN3CCOCC3)sc2C1 (configuration not stated)	-4.7	3.4	-4.02*	0.92	4.2	-1.0	666	198
COC(=O)c1[nH]c2ccc(Br)cc2c1NC(=O)CN1CCN(C2CCCCC2)CC1	1.7	-5.7	-7.48*	0.6	8.9	-2.9	324*	256
Cc1csc2ncc(C(=O)NCc3ccccn3)c(=O)n12	3.3	-111.3	0.209	1.66	-0.3	-2.7	.	.
CCc1nnc(NC(=O)C2CCN(c3nc(C)cc(C)n3)CC2)s1	2.5	-13.1	0.385	0.0954	-11.7	0.1	.	.
CCOC(=O)N1CCN(C(=O)c2ccc3c(=O)n(CCC4=CCCCC4)c(=O)[nH]c3c2)CC1	-2.5	-4.7	-6.85*	-0.632	33.1	-5.0	191*	252
Cc1cc(C#N)c(C)n1-c1cc(C(F)(F)F)ccc1N1CCOCC1	-5.9	-0.2	0.384	0.0233	25.7	-2.7	.	.
Cc1cc(C)n(-c2nc3c(c(=O)n(C)c(=O)n3C)n2Cc2cccc(Br)c2)n1	3.7	0.3	-0.155	0.323	5.5	-5.0	.	.
Cc1noc(C)c1S(=O)(=O)Nc1ccc(C(=O)NC2CCCCCC2)cc1	-7.3	3.5	-1.13	-0.0905	11.6	0.5	.	.
O=S(=O)(c1ccc(Cl)c(C(F)(F)F)c1)N1CCN(CC(O)COCC2CCCO2)CC1 (configuration not stated)	-19.0	-1.9	-0.177	-0.136	6.8	-0.2	.	.
N#CCSc1nc2c(cc1C#N)CCCCCC2	-23.3	-77.4	-5.32*	0.0621	-1.4	-3.4	205*	259
CC(C)CCN(C)C1CCN(S(=O)(=O)c2cccc(C(F)(F)F)c2)CC1	-19.4	-6.9	-8.95*	-0.109	-3.3	-1.4	215*	214
COc1ccc(OC)c(NC(=O)CCN2CCN(c3ccccc3)CC2)c1	2.4	-1.5	-0.0926	1.18	2.3	-3.9	.	.
Fc1ccc2c(Cl)c(-c3nnc(-c4cccs4)o3)sc2c1	9.4	-4.0	0.00683	0.0178	9.8	1.3	.	.
N#Cc1c2c(c(N3CCN(c4ccccn4)CC3)n3c1nc1ccccc13)CCC2	.	1.2	1.1	-0.9	.	.	.	.
SMILES	Cdc25B block	MMP-13 inhibitor	M1 antag	M1 ag	DUSP1 inh	Hsp90 inh	M1 antag conf	mGluR4 antag
N=c1sccn1CC(=O)Nc1cccc(Oc2ccccc2)c1	-6.4	5.4	-2.45*	0.878	20.5	-7.4	381*	238
CCOC(=O)c1cnc(-n2nc(C)cc2C)nc1NC(C)c1ccccc1 (configuration not stated)	5.5	-5.4	-1.17	-0.853	4.3	1.9	.	.
O=C(NC1CCS(=O)(=O)C1)C1CCCCN1S(=O)(=O)c1ccc(Cl)cc1 (configuration not stated)	-1.6	2.8	-3.41*	0.306	6.2	.	584	249
Cc1cc(Br)c(S(=O)(=O)n2nnc3ccccc32)cc1C	-8.7	-3.0	-12.1*	-0.242	1.9	-2.3	674	228
Cc1ccc(CN2C3=NCCCN3c3ccccc32)cc1	-9.2	2.9	-2.81*	0.786	-2.2	0.9	419	212
CCOC(=O)CSc1nnc(NCC(=O)OC(C)C)c(=O)[nH]1	-17.7	-10.6	-2.18*	1.23	13.7	-1.7	622	211
OC(C#CCN1CCCC1)c1ccccc1 (configuration not stated)	-5.3	3.0	-3.04*	0.0507	2.8	2.9	462	199
COc1ccccc1OCC(O)Cn1c(=N)n(CCN2CCCCC2)c2ccccc21 (configuration not stated)	-4.1	3.5	-1.56*	-0.0798	-4.8	-10.4	395	181
Cc1nc(NC(=O)CSc2nc3cccnc3n2Cc2ccccc2)sc1C	-4.5	1.6	0.417	-0.000486	-10.2	-5.0	.	.
CS(=O)(=O)N1CCN(C(=O)c2ccccc2)C1	-14.5	0.1	-0.0383	0.338	-1.4	-1.7	.	.
CCC(=O)Nc1cc(Cl)ccc1N1CCN(C(=O)CC)CC1	1.2	2.3	-4.85*	0.0105	3.2	2.6	692	294
CCCC(=O)Nc1ccc2oc(-c3cccnc3)nc2c1	-7.2	-175.8	-2.38*	-0.168	3.4	-2.6	582	229
CCOC(=O)C1=C(C)NC(=O)NC1c1cn(-c2ccccc2)nc1-c1cccs1 (configuration not stated)	-6.0	5.5	-1.58	-0.785	18.9	-4.6	.	.
O=C1C(C=NCCCN2CCCC2=O)=C(O)c2ccccc21	-11.9	1.3	-0.479	-0.316	-7.6	-4.5	.	.
COCCn1c(SCC(=O)N2CCCc3ccccc32)nc2ccccc2c1=O	-5.9	4.6	-1.91*	-0.122	10.3	-0.1	589	254
Cc1ccc(-c2cn3cccnc3n2)cc1NC(=O)c1c(-c2ccccc2Cl)noc1C	-6.2	i	-0.189	2.42	34.5	-0.7	.	.
CCOC(=O)c1[nH]c(C)c(CN(Cc2ccco2)C(=O)C(F)(F)F)c1C	-14.0	-2.3	-0.348	0.699	9.7	-3.1	.	.
COCCOC(=O)c1c(C)nc(SCC(=O)Nc2ccc(OC)cc2)c(C#N)c1-c1ccco1	6.0	2.1	0.478	0.00457	-4.3	-5.0	.	.
